Screening results as filed in PubChem BioAssay.
RmlCD inh mix: RmlC/RmlD inhibition, mixture screen. RmlC/RmlD coupled enzyme inhibition, 384-well mixture HTS. inhibition, % at 5.5 µM. 110,000 tested, 0.39% active. AID 1532; in the data active = inhibition above about 30%, passing the limit was not always enough
YopH inh: blocks Yersinia enterocolitica YopH tyrosine phosphatase; fluorescence Ex485/Em525; inhibition, % (concentration not given with the values); 140,000 tested, 0.16% active; AID 898; in the data active = inhibition above about 50%
A number is an active result; 0 = inactive; - = no result shown; + = active, no number. Sampled rows, rich in hits. Any-hit rate of the full collection: about 0.44%.

SMILES	RmlCD inh mix	YopH inh
O=C(OCc1cnc(Cl)s1)c1cccc(Cl)c1Cl	0	0
C=CCN(C/C(=N\O)c1sc(C(=O)OCC)nc1C)c1cccc(Br)c1	0	-
Cc1cccn2c(=O)c3cc(C(=O)NC(C)C)c(=N)n(Cc4ccncc4)c3nc12	-	0
CCC1(c2ccccc2)C(=O)N(C)C(=O)N(C)C1=O	-	0
COc1ccc(N2CSC3=C(C#N)C(c4cc(OC)ccc4OC)CC(=O)N3C2)c(OC)c1 (stereo not given)	0	69
CCOc1ccc(-c2nnc3ccc(SCC(=O)Nc4nc5ccc(C)cc5s4)nn23)cc1	-	0
Cc1ccc(C(C)C)cc1OCCCCN1CCCC1	-	0
CCOc1ccccc1N/C(=N/c1nc(C)cc(C)n1)NC(=O)Nc1ccc(Cl)c(Cl)c1	-	0
COCCCNC(=O)CC(NS(=O)(=O)c1ccc(F)cc1)c1ccc(OC)cc1 (stereo not given)	0	68
COC(=O)CC(=O)CSc1nc2c(cc1C#N)CCC2	77	0
Cc1cc(NC(=O)COC(=O)[C@H](Cc2c[nH]c3ccccc23)NC(=O)c2ccc(F)cc2)no1	0	0
COCCCNC(=O)CC(NS(=O)(=O)c1ccc(C)cc1)c1ccco1 (stereo not given)	0	0
COc1ccc(NC(=O)C(Sc2nnc(-c3ccncc3)n2-c2ccccc2C)c2ccccc2)cc1Cl (stereo not given)	-	0
O=C1Cc2ccccc2C(=O)N1Cc1ccccc1	0	83
Nc1[nH]nc2c1NN(c1ccc(Cl)cc1Cl)N2	-	0
CCCNc1nc2c(c(=O)[nH]c(=O)n2C)n1Cc1ccc(F)cc1	0	60
NC(=O)C1CCN(C(=O)Cn2cccc2C(=O)c2ccccc2)CC1	0	0
Cc1ccc2[nH]c(=O)c(CN(Cc3ccccc3Cl)C(=O)N3CCOCC3)cc2c1	0	0
Cc1cc(=O)[nH]c2c(C)c(Cl)ccc12	0	0
CCOc1ccc(-c2nnc3ccc(SCC(=O)Nc4nc5ccccc5s4)nn23)cc1	-	65
Nc1c(NCc2ccccc2F)c(=O)[nH]c(=O)n1Cc1ccccc1	0	64
COc1cccc(NC(=O)c2cc(OC)c(OC)c(OC)c2Br)c1	-	0
O=[N+]([O-])c1cc(S(=O)(=O)N2CCCC2)ccc1N/N=C1/CCCc2ccccc21	-	0
CCN1CCN(CCCOc2ccc(-c3ccccc3)cc2)CC1	0	55
COc1cc(OC)cc(C(=O)N[C@H](C(=O)OCC(=O)Nc2ccc(C(C)C)cc2)C(C)C)c1	-	0
SMILES	RmlCD inh mix	YopH inh
COCc1c(Br)c(C)nc(OCC(=O)N/N=C/c2cc(C)n(-c3ccc([N+](=O)[O-])cc3)c2C)c1C#N	-	0
CCc1cc(=O)oc2cc(C)c(CN3CCCCC3)c(O)c12	0	0
CCC1CCc2c(sc(NC(=O)c3ccco3)c2C(N)=O)C1 (stereo not given)	0	0
CCc1ccc(C2CC(=O)N3CN(c4ccccc4)CSC3=C2C#N)cc1 (stereo not given)	0	0
COc1cccc(N2CCN(C(=S)NCc3ccco3)CC2)c1	0	0
CC(C)OC(=O)CC(=O)CSc1nc2c(cc1C#N)CCC2	97	0
C/C(=N/NC(=O)c1sc(=S)n(C)c1C)c1ccccc1	-	0
CNc1nc(C)cc(C)c1S(=O)(=O)c1ccc(C)cc1	0	0
CCOC(=O)C1=C(C)NC2(O)c3ccccc3C(=O)C12O (stereo not given)	0	68
Cc1cc(C)n(-c2nnc(NC34CC5CC(CC(C5)C3)C4)nn2)n1	-	0
O=C(NCc1ccc(F)cc1)c1ccc2c(c1)S(=O)(=O)c1ccccc1C2=O	0	-
COc1ccc(-c2nc3ccccn3c2/N=C/c2ccc(OC)c(OC)c2)cc1O	-	0
COc1ccc(N2CSC3=C(C#N)C(c4ccc(OC)c(OC)c4)CC(=O)N3C2)c(OC)c1 (stereo not given)	0	60
O=[N+]([O-])c1cc2oc3c(c2c(C=NCc2ccncc2)c1O)CCCC3	-	0
Nc1ccc(Nc2ccccc2N)cc1	0	51
CCNC(=O)c1cc2c(=O)n3cccc(C)c3nc2n(Cc2ccc(C)cc2)c1=N	84	0
CCN(C(=O)c1coc(=O)c(Br)c1)c1ccc2c(c1)OCO2	124	0
COCCCn1c(N)c(C(=O)OC(C)COC)c2nc3ccccc3nc21 (stereo not given)	46	0
COCCN1CCn2c(nc3cc(NC(=O)NC4CCCCC4)ccc32)C1	59	0
CCOc1cccc(Nc2cc3n(c(=O)n2)CCc2cc(OC)c(OC)cc2-3)c1	0	0
CCOC(=O)c1cc2c(=O)n3cccc(C)c3nc2n(CC2CCCO2)c1=NC(C)=O (stereo not given)	-	0
COCCn1c(=N)c(C(=O)NCCc2ccc(OC)cc2)cc2c(=O)n3cccc(C)c3nc21	0	0
CCCc1cc(NCCCCO)n2c(nc3ccccc32)c1C#N	0	0
Cc1cccn2c(=O)c3cc(C(=O)NCC4CCCO4)c(=N)n(Cc4cccnc4)c3nc12 (stereo not given)	37	0
CCOCCCn1c(=N)c(C(=O)NCc2ccc3c(c2)OCO3)cc2c(=O)n3ccccc3nc21	-	0
SMILES	RmlCD inh mix	YopH inh
Cc1nc2ccccc2c(=O)n1NC(=O)c1c(O)c2c(n(CC(C)C)c1=O)CCCC2	0	84
Cc1cc(=O)[nH]c2c(C)c(N)ccc12	59	0
CCOc1ccc(OCCCCN2CCCC2)cc1	0	0
Cc1ccc(C)c(S(=O)(=O)Nc2ccccc2C(=O)Nc2ccccc2N2CCOCC2)c1	0	0
N=c1c(C(=O)NCc2ccc(F)cc2)cc2c(=O)n3ccccc3nc2n1CCCN1CCOCC1	31	0
Nc1c(NCCC2=CCCCC2)c(=O)[nH]c(=O)n1Cc1ccccc1	-	0
Cc1ccc(NC2=C(NCCO)C(=O)c3ccccc3C2=O)cc1	-	89
CCc1cccc(CC)c1NC(=O)CN1CC(C)SC1=NC1CCCCC1 (stereo not given)	0	0
CCOc1ccccc1N1CSC2=C(C#N)C(c3c(OC)ccc4ccccc34)CC(=O)N2C1 (stereo not given)	0	90
COCCN1C(=O)N[C@@H](CCc2ccccc2)[C@H](C(=O)OC)[C@H]1C	0	-
CCCCCn1c(=NC(C)=O)c(C#N)cc2c(=O)n3ccccc3nc21	-	0
CC(C)N(C(=O)COC(=O)c1cc(Cl)cc(Cl)c1N)C(C)C	0	0
COC(=O)CCC(=O)Oc1ccc(OC(=O)CCC(=O)OC)cc1	-	59
C=CCOC(=O)C1=C[C@H](c2csc3ccccc23)C[C@H](OCc2ccc(CO)cc2)O1	0	-
O=C(NCCc1cccs1)C12CN(Cc3ccccc3)CC1C(c1cccc([N+](=O)[O-])c1)=NO2 (stereo not given)	0	0
Cc1cc2oc(=O)cc(CN3CCC(C)CC3)c2cc1Cl	0	0
CCOC(=O)CNc1c(-c2ccc(Cl)cc2)nc2cnccn12	-	0
CCc1cc[n+](C2=C([O-])c3ccccc3C(=O)/C2=N\S(=O)(=O)c2cccs2)cc1	-	69
CCN(C(=O)c1c(C)cc(=O)oc1C)c1ccc2c(c1)OCO2	0	0
Cc1cc(Br)ccc1OCCCCN1CCC(C)CC1	-	0
CN1C(=O)N(C)C(=O)C2(Sc3ccccc3C2=O)C1=O	+	0
CC[C@]1(O)CC2CN(CCc3c([nH]c4ccccc34)[C@@](C(=O)OC)(c3cc4c(cc3OC)N(C)[C@H]3[C@@](O)(C(N)=O)[C@H](O)[C@]5(CC)C=CCN6CC[C@]43[C@@H]65)C2)C1 (stereo not given in full)	0	-
O=C(NCCOC(=O)c1ccc(Cl)cc1)c1cccnc1	0	0
